# Source: PubChem BioAssay
# Active and inactive are the calls of the source.
# What was measured:
# [1] = binders of probe aFSTL3 on microarray, primary screen, stem cell growth factor project, biochemical, small-molecule microarray, fluorescence 635/667 (AID 1064); details: higher = more signal;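 also: measures binding of the biotinylated anti-FSTL3 antibody to printed compounds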
# [2] = binders from COS7 lysate, DM2A8 probe, primary screen, torsin A project, cell lysate, small-molecule microarray, fluorescence 635/667 (AID 1065); details: higher = more signal, COS7 lysate expressing mutant human TOR1A
# [3] = binders of probe aFGF2 on microarray, primary screen, stem cell growth factor project, biochemical, small-molecule microarray, fluorescence 635/667 (AID 1067); details: higher = more signal;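 also: measures binding of biotinylated aFGF2 protein to printed compounds on slides; z-score merges feature fluorescence and signal-to-noise across triplicate slides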
# [4] = binders of probe aFGF10 on microarray, primary screen, stem cell growth factor project, biochemical, small-molecule microarray, fluorescence 635/667 (AID 1071); details: higher = more signal;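 also: score merges 667 nm spot intensity and signal to noise from triplicate slides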
# [5] = target: Neurogenic locus notch homolog protein 2 (Homo sapiens) (UniProt Q04721); experiment: Notch2 binders on small-molecule microarrays, primary screen, biochemical, small-molecule microarray, 635 nm fluorescence, stem cell growth factors (AID 1073); details: Notch2 binding, higher = more signal
# [6] = target: Pro-neuregulin-1, membrane-bound isoform (Homo sapiens) (UniProt Q02297); experiment: NRG1 binders on small-molecule microarrays, primary screen, psychiatric disease protein project, biochemical, small-molecule microarray, fluorescence 635/667 (AID 1075); details: NRG1 binding, 635 nm fluorescence, higher = more signal;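 also: score combines 667 nm spot fluorescence with signal to noise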
# [7] = system: Neuregulin-1 EGF-like domain; experiment: binders of neuregulin-1 EGF-like domain, primary screen, biochemical, small-molecule microarray, 635 nm fluorescence (AID 1081); details: small-molecule microarray binding, higher = more signal;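 also: binding of the protein to compounds printed on small-molecule microarray slides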
# [8] = FRG1 promoter luciferase signal modulators, primary screen, FRG1 inhibition for FSHD, cell-based, C2C12 myotubes, firefly/Renilla luciferase, luminescence (AID 1084); details: higher = more signal, called active from +8 up or from −8 down
# [9] = binders of probe aFST on microarray, primary screen, stem cell growth factor project, biochemical, small-molecule microarray, fluorescence 635/667 (AID 1086); details: higher = more signal;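 also: score merges 667 nm fluorescence with signal-to-noise of each printed compound spot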
# [10] = binders of probe aHhip on microarray, primary screen, stem cell growth factor project, biochemical, small-molecule microarray, fluorescence 635/667 (AID 1087); details: higher = more signal;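 also: score merges spot fluorescence at 667nm with spot signal to noise ratio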
# [11] = system: PRMT1 (protein arginine N-methyltransferase 1); experiment: PRMT1 binders on small-molecule microarrays, primary screen, biochemical, small-molecule microarray, 635 nm fluorescence (AID 1088); details: small-molecule microarray binding, higher = more signal;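 also: binding of Prmt1 protein to compounds spotted on small-molecule microarray slides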
# [12] = yeast growth modulation, basal conditions, primary screen, YJM789 clinical isolate, OD600, 24 h (AID 1089);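 also: growth of clinical yeast isolate S. cerevisiae YJM 789 seeded 1000 cells per well; test concentration not given here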; details: S. cerevisiae YJM789 growth, higher = more signal, called active from +8 up or from −8 down
# [13] = fission yeast growth modulation, primary screen, strain 972, OD600, 24 h, no modulator (AID 1090);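 also: basal condition with compound alone and no growth modifier present; test concentration not given here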; details: S. pombe 972 growth, higher = more signal, called active from +8 up or from −8 down
# [14] = S. cerevisiae growth modulation with rapamycin, primary screen, strain BY4716, OD600, 96 h (AID 1091); details: higher = more signal, called active from +8 up or from −8 down; also: test concentration not given here
# [15] = target: Torsin-1A-interacting protein 2 (Homo sapiens) (UniProt Q8NFQ8); experiment: LULL1 binders on small-molecule microarray, primary screen, cell lysate, human LULL1 lysate, 635/667 nm fluorescence (AID 1092); details: hLULL1 lysate binding, 635 nm fluorescence, higher = more signal;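 also: probe is lysate of COS7 cells overexpressing human LULL1; score merges per-feature 667 nm fluorescence with signal-to-noise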
# [16] = E. coli growth modulation, two-sided OD650, primary screen, E. coli filamentation project, strain DRC41, 24 h (AID 1093); details: OD650, 24 h, higher = more signal, called active from +8 up or from −8 down;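 also: MC1000 strain lacking acrAB efflux and sulA so SOS filamentation is blocked; test concentration not given here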
# [17] = small-molecule microarray binders of probe aLefty2, primary screen, biochemical, biotinylated probe, 635/667 nm fluorescence (AID 1094); details: higher = more signal;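 also: score merges spot fluorescence near 667 nm with spot signal-to-noise ratio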
# [18] = system: Noggin (protein binding on small-molecule microarray); experiment: Noggin binders on small-molecule microarray, primary screen, biochemical, 635/667 nm fluorescence (AID 1095); details: 635 nm fluorescence, higher = more signal;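 also: score merges 667 nm feature fluorescence with signal to noise over triplicate slides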
# [19] = target: Neurogenic locus notch homolog protein 3 (Homo sapiens) (UniProt Q9UM47); experiment: NOTCH3 binders on small-molecule microarray, primary screen, biochemical, 635/667 nm fluorescence (AID 1096); details: NOTCH3 binding, 635 nm fluorescence, higher = more signal
# [20] = small-molecule microarray binders of probe aEGFR, primary screen, biochemical, biotinylated probe, 635/667 nm fluorescence (AID 1097); details: higher = more signal;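 also: probe is a biotinylated anti-EGFR antibody binding compounds printed on slides; score combines fluorescence near 667 nm and signal to noise of each spot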
# Sequence of Torsin-1A-interacting protein 2 (Homo sapiens) (Q8NFQ8 whole entry, looked up): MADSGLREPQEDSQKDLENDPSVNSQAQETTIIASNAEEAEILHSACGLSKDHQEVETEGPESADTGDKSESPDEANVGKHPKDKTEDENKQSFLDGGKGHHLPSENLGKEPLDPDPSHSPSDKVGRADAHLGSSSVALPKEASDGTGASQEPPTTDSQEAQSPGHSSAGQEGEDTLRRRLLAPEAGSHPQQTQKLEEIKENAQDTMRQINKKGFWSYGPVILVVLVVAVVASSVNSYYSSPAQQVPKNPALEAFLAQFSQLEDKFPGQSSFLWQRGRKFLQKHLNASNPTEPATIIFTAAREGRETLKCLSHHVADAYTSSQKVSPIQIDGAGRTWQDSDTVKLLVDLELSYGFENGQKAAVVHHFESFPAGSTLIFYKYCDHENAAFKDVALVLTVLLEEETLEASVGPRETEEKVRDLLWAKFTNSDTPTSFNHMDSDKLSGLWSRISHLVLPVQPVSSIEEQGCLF
# Sequence of Neurogenic locus notch homolog protein 3 (Homo sapiens) (Q9UM47 whole entry, looked up): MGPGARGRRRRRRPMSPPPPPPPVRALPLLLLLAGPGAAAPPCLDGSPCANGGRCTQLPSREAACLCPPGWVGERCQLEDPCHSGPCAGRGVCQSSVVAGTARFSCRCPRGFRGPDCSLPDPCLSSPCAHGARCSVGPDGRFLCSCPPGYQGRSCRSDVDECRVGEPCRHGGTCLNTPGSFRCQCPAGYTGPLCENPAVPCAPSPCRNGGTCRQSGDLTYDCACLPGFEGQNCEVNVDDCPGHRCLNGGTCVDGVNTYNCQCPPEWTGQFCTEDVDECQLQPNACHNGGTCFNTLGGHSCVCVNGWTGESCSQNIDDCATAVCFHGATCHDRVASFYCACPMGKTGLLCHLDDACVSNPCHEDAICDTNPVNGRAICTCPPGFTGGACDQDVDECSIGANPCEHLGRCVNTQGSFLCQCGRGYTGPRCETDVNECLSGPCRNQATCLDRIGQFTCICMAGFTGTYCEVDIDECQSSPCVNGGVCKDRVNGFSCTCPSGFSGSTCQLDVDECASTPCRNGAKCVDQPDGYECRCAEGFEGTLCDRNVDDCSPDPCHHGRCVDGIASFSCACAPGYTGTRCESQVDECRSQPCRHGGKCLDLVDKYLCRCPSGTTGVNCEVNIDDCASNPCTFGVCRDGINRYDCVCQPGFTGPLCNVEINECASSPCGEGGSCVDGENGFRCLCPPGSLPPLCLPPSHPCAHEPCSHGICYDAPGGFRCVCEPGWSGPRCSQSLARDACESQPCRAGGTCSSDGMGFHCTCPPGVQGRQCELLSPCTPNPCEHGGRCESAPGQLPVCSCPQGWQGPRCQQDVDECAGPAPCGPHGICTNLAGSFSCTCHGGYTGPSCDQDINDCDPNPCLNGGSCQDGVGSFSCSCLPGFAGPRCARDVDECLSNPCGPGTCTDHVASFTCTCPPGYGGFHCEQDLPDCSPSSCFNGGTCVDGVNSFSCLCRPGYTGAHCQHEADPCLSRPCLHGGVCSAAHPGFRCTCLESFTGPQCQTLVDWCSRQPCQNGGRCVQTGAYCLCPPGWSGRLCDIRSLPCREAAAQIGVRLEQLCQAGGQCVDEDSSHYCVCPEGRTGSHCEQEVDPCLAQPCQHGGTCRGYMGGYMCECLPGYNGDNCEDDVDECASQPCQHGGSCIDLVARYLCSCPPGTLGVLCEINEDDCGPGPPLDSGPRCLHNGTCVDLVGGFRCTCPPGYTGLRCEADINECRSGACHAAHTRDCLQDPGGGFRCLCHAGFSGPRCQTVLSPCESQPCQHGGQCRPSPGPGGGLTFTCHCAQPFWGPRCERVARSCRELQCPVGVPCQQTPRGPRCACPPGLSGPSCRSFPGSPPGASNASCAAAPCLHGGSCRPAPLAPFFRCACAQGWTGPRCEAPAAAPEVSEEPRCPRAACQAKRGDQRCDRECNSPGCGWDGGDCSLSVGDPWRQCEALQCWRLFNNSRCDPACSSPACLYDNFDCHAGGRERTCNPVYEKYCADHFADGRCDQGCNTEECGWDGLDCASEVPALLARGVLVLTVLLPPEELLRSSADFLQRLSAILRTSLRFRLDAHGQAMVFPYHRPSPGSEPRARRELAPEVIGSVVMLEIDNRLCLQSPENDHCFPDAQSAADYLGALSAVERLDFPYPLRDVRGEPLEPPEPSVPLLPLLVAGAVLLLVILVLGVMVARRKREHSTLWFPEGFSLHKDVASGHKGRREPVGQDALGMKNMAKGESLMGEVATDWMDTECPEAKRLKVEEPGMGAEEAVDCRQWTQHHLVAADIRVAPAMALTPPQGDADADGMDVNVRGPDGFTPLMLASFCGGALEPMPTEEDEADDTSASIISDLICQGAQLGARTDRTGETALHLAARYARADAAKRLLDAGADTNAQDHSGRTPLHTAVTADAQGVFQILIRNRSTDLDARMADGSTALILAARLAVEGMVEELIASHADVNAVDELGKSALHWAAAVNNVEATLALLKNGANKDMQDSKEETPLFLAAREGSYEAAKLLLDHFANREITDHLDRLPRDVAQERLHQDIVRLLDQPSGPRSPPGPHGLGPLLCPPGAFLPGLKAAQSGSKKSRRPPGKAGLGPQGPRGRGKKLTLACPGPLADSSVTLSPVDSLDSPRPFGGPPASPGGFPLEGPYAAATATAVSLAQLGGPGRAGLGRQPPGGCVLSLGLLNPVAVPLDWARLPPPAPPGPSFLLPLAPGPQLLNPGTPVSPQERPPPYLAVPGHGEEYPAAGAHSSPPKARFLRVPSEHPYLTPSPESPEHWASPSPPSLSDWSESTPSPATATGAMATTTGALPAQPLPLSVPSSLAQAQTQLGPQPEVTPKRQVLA
# Sequence of Pro-neuregulin-1, membrane-bound isoform (Homo sapiens) (Q02297 whole entry, looked up, the tested form may be a part, canonical isoform): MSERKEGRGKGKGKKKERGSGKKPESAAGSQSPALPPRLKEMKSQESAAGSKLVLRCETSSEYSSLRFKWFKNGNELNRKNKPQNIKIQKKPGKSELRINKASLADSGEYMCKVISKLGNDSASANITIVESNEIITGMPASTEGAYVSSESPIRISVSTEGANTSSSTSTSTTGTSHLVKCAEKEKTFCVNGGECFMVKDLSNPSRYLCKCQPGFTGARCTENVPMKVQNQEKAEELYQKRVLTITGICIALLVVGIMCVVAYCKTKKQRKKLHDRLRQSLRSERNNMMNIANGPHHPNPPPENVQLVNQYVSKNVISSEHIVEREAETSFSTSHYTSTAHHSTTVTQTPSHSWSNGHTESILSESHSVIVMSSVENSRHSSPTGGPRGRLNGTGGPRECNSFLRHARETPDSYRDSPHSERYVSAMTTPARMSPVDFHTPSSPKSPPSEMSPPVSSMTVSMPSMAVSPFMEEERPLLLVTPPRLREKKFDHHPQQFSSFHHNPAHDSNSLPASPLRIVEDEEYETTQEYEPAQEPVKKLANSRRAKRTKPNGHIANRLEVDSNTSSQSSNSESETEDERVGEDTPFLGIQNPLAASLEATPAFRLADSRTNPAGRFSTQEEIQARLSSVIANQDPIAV
structure (smiles),measurement,setting,value
CC1(C)[C@@H]2CC(C(O)C3C=CC4C(=O)N(Cc5ccccc5)C(=O)C4N3n3cnnc3)=C[C@H]1C2 (stereo not given in full),composite z-score,[1],-0.0224
same,composite z-score,[2],0.839
same,composite z-score,[3],0.0119
same,composite z-score,[4],0.959
same,composite z-score,[5],1.33
same,composite z-score,[6],1.56
same,composite z-score,[7],1.39
same,z-score,[8],0.349 (inactive)
same,composite z-score,[9],1.06
same,composite z-score,[10],0.0053
same,composite z-score,[11],1.29
same,z-score,[12],0.0365 (inactive)
same,z-score,[13],1.57 (inactive)
same,z-score,[14],1.38 (inactive)
same,composite z-score,[15],3.12
same,z-score,[16],-0.117 (inactive)
same,composite z-score,[17],0.104
same,composite z-score,[18],0.458
same,composite z-score,[19],0.791
same,composite z-score,[20],0.0564
C[N+](C)(C)CCCCNC(=O)[C@@H]1C[C@@H]2C(=O)N[C@@H](Cc3ccccc3)C(=O)N2[C@@H]1c1cccc(OCCO)c1,composite z-score,[1],0.241
same,composite z-score,[2],-0.108
same,composite z-score,[3],-0.147
same,composite z-score,[4],0.394
same,composite z-score,[5],-0.39
same,composite z-score,[6],1.01
same,composite z-score,[7],1.14
same,z-score,[8],1.51 (inactive)
same,composite z-score,[9],-0.253
same,composite z-score,[10],-0.195
same,composite z-score,[11],0.402
same,z-score,[12],0.534 (inactive)
same,z-score,[13],-0.642 (inactive)
same,z-score,[14],-1.14 (inactive)
same,composite z-score,[15],1.42
same,z-score,[16],1.07 (inactive)
same,composite z-score,[17],-0.0333
same,composite z-score,[18],0.692
same,composite z-score,[19],-0.0417
same,composite z-score,[20],-0.169
C=C(CCCC)/C(=C/C[C@H](OC(=O)c1ccncc1)c1ccccc1OCCO)c1cnc2ccccc2c1,composite z-score,[1],-0.345
same,composite z-score,[2],1.04
same,composite z-score,[3],-0.0544
same,composite z-score,[4],0.706
same,composite z-score,[5],0.965
same,composite z-score,[6],0.424
same,composite z-score,[7],1.05
same,z-score,[8],-0.756 (inactive)
same,composite z-score,[9],0.228
same,composite z-score,[10],0.126
same,composite z-score,[11],1.55
same,z-score,[12],-1.73 (inactive)
same,z-score,[13],-1.14 (inactive)
same,z-score,[14],3.47 (inactive)
same,composite z-score,[15],1.34
same,z-score,[16],-0.0552 (inactive)
same,composite z-score,[17],-0.217
same,composite z-score,[18],1.27
same,composite z-score,[19],1.13
same,composite z-score,[20],-0.111
NC(=O)NCC#Cc1ccc2c(c1)[C@]1(C(=O)N2)[C@H](c2ccccc2OCCO)N2[C@H](c3ccccc3)[C@H](c3ccccc3)OC(=O)[C@H]2[C@@H]1C(=O)Nc1nc2ccccc2s1,composite z-score,[1],-0.108
same,composite z-score,[2],-0.354
same,composite z-score,[3],-0.016
same,composite z-score,[4],0.268
same,composite z-score,[5],0.295
same,composite z-score,[6],0.756
same,composite z-score,[7],0.176
same,z-score,[8],0.169 (inactive)
same,composite z-score,[9],0.617
same,composite z-score,[10],-0.0296
same,composite z-score,[11],1.24
same,z-score,[12],1.99 (inactive)
same,z-score,[13],1.61 (inactive)
same,z-score,[14],3.78 (inactive)
same,composite z-score,[15],2.49
same,z-score,[16],1.15 (inactive)
same,composite z-score,[17],-0.0416
same,composite z-score,[18],0.288
same,composite z-score,[19],0.773
same,composite z-score,[20],-0.178
COC(=O)[C@@]1(Cc2ccc(OC)cc2)[C@H]2c3cc(C(=O)N4CCCC4)n(CCN4CNCC4=O)c3C[C@H]2CN1C(=O)c1ccccc1,composite z-score,[1],2.52
same,composite z-score,[2],0.873
same,composite z-score,[3],0.797
same,composite z-score,[4],1.22
same,composite z-score,[5],1.4
same,composite z-score,[6],1.78
same,composite z-score,[7],1.45
same,z-score,[8],0.632 (inactive)
same,composite z-score,[9],2.37
same,composite z-score,[10],3.13
same,composite z-score,[11],-0.871
same,z-score,[12],0.503 (inactive)
same,z-score,[13],0.706 (inactive)
same,z-score,[14],0.429 (inactive)
same,composite z-score,[15],3.77
same,z-score,[16],-0.977 (inactive)
same,composite z-score,[17],1.42
same,composite z-score,[18],-0.364
same,composite z-score,[19],0.293
same,composite z-score,[20],1.15
